Measurements published in PubChem BioAssay (Tox21).
Results filed as inconclusive are left out. Where a call stands in place of a potency, no number is given. Calls of active or inactive are those of the source. Calls follow the shape of the dose curve; as a rule, active = well fitted curve in the direction sought with a large enough effect in the repeat runs; inconclusive = weak or mixed curves; inactive = no such curve, though single readings can be large; an effect the other way counts as inactive or inconclusive.

molecular target: Luciferin 4-monooxygenase (Photinus pyralis) (UniProt P08659); assay: qHTS assay to identify small molecule inhibitors of firefly luciferase (AID 1224835); also: nearly all actives have a fitted effect of over 25% in size; settings: purified P. pyralis luciferase, luminescence inhibition; series mostly up to 115 µM
Summary of the method: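 Biochemical qHTS: compounds run as interplate titrations against purified firefly enzyme, with D-luciferin and ATP each at its KM concentration. Light output recorded by CCD imaging.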
Potency is read from the fitted curve at half-maximal effect.

Chain of Luciferin 4-monooxygenase (Photinus pyralis) (P08659 whole entry, looked up): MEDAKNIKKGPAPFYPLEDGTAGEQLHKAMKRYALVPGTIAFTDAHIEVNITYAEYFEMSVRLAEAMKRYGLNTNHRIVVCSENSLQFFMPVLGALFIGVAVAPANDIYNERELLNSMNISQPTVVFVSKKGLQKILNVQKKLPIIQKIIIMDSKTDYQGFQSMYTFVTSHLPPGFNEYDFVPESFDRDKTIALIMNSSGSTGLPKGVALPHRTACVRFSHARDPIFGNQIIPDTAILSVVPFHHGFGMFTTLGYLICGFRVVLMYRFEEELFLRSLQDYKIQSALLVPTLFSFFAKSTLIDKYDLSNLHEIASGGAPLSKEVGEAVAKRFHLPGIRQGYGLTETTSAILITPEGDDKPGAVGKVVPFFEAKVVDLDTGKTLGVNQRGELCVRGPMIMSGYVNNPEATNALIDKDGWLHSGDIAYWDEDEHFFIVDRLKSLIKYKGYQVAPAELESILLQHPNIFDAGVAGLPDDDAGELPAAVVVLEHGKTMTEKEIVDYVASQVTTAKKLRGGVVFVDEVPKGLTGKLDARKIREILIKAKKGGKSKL

Row | SMILES | Potency
1 | CC1(C)COCN1 | inactive
2 | CCCCOC(=O)C(C)CC (stereo unspecified) | inactive
3 | CO[Si](CCC1CCC2OC2C1)(OC)OC (stereo unspecified) | inactive
4 | Clc1ccc(C(c2ccccc2Cl)C(Cl)Cl)cc1 (stereo unspecified) | inactive
5 | CC1=CCC(=O)O1 | inactive
6 | CC(C)c1cccc(C(C)C)c1N1C(=O)c2ccc(O)cc2C1=O | inactive
7 | COc1cccc(OC)c1O | inactive
8 | C=C(C)CCCC | inactive
9 | CCOCOCC | inactive
10 | CCN=C1C=CC(=C(c2ccc(N(CC)CC)cc2)c2ccc(N(CC)CC)cc2)c2ccccc21 | 28.1 µM (active)
11 | CCCC(=O)OCC(COC(=O)CCC)OC(=O)CCC | inactive
12 | CCO[Si](C)(C)OCC | inactive
13 | CS(C)(=O)=O | inactive
14 | CCCCCCCCCCCCN(CCO)CCO | inactive
15 | CC(C)=CCCC(C)O (stereo unspecified) | inactive
16 | C#CC(O)CCC (stereo unspecified) | inactive
17 | C/C=C/C(=O)C1=C(C)CCCC1(C)C | inactive
18 | CCc1cccc(CC)c1NC(=O)C(=O)O | inactive

Row | SMILES | Potency
19 | COc1ccccc1C=O | inactive
20 | CCOC(=O)CN | inactive
21 | Cc1cccc(C)c1NC(=O)CN1CCN(CCCC(c2ccc(F)cc2)c2ccc(F)cc2)CC1 | inactive
22 | O=C1OC(OC(=O)c2cccnc2Nc2cccc(C(F)(F)F)c2)c2ccccc21 (stereo unspecified) | inactive
23 | C=CC/C=C/C/C=C/C/C=C/C | inactive
24 | CCOC(OCC)C(=O)c1ccccc1 | inactive
25 | Oc1cc2ccccc2cc1O | inactive
26 | Cc1cccc(N(C)C)c1 | inactive
27 | CCCCCCCC/C=C/CCCOC(C)=O | inactive
28 | Cc1cncc(C)c1 | inactive
29 | O=CC1CC1 | inactive
30 | CCCCOCC | inactive
31 | CCc1cccc(CC)c1N(COC)C(=O)CS(=O)(=O)O | inactive
32 | O=c1cccc[nH]1 | inactive
33 | O=C1NCN(c2ccccc2)C12CCN(CCCC(c1ccc(F)cc1)c1ccc(F)cc1)CC2 | inactive
34 | CSc1ccc2c(c1)N(CCC1CCCCN1C)c1ccccc1S2 (stereo unspecified) | inactive
35 | Cc1cnccn1 | inactive
36 | CCOC(/C=C(\C)CCC=C(C)C)OCC | inactive

tested on: not listed separately; assay: qHTS assay to identify small molecule agonists of the constitutive androstane receptor (CAR) signaling pathway - cell viability counter screen (AID 1224836); settings: HepG2-CYP2B6-hCAR viability, CellTiter-Fluor, 23 h, PK11195 added to every well; series mostly up to 92.4 µM; also: nearly all actives have a fitted effect of over 45% in size
Summary of the method: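 HepG2 cells stably carrying hCAR and a CYP2B6-2.2kb reporter were plated 4 h, then given compounds at 15 concentrations plus PK11195 (final 0.75 uM). After 23 h at 37 C, viability was read by CellTiter-Fluor fluorescence.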

Row | SMILES | Potency
37 | CC1(C)COCN1 | inactive
38 | CCCCOC(=O)C(C)CC (stereo unspecified) | inactive
39 | CO[Si](CCC1CCC2OC2C1)(OC)OC (stereo unspecified) | inactive
40 | Clc1ccc(C(c2ccccc2Cl)C(Cl)Cl)cc1 (stereo unspecified) | inactive
41 | CC1=CCC(=O)O1 | inactive
42 | COc1cccc(OC)c1O | inactive
43 | C=C(C)CCCC | inactive
44 | CCOCOCC | inactive
45 | CCN=C1C=CC(=C(c2ccc(N(CC)CC)cc2)c2ccc(N(CC)CC)cc2)c2ccccc21 | 6.08 µM (active)
46 | CCCC(=O)OCC(COC(=O)CCC)OC(=O)CCC | inactive
47 | CCO[Si](C)(C)OCC | inactive
48 | CS(C)(=O)=O | inactive
49 | CCCCCCCCCCCCN(CCO)CCO | 68.3 µM (active)
50 | CC(C)=CCCC(C)O (stereo unspecified) | inactive
51 | C#CC(O)CCC (stereo unspecified) | inactive
52 | C/C=C/C(=O)C1=C(C)CCCC1(C)C | inactive
53 | CCc1cccc(CC)c1NC(=O)C(=O)O | inactive
54 | COc1ccccc1C=O | inactive

Row | SMILES | Potency
55 | CCOC(=O)CN | inactive
56 | Cc1cccc(C)c1NC(=O)CN1CCN(CCCC(c2ccc(F)cc2)c2ccc(F)cc2)CC1 | 23.7 µM (active)
57 | O=C1OC(OC(=O)c2cccnc2Nc2cccc(C(F)(F)F)c2)c2ccccc21 (stereo unspecified) | inactive
58 | C=CC/C=C/C/C=C/C/C=C/C | inactive
59 | CCOC(OCC)C(=O)c1ccccc1 | inactive
60 | Oc1cc2ccccc2cc1O | inactive
61 | Cc1cccc(N(C)C)c1 | inactive
62 | CCCCCCCC/C=C/CCCOC(C)=O | inactive
63 | Cc1cncc(C)c1 | inactive
64 | O=CC1CC1 | inactive
65 | CCCCOCC | inactive
66 | CCc1cccc(CC)c1N(COC)C(=O)CS(=O)(=O)O | inactive
67 | O=c1cccc[nH]1 | inactive
68 | O=C1NCN(c2ccccc2)C12CCN(CCCC(c1ccc(F)cc1)c1ccc(F)cc1)CC2 | 16.8 µM (active)
69 | CSc1ccc2c(c1)N(CCC1CCCCN1C)c1ccccc1S2 (stereo unspecified) | 48.4 µM (active)
70 | Cc1cnccn1 | inactive
71 | CCOC(/C=C(\C)CCC=C(C)C)OCC | inactive
